Screens as filed in PubChem.
Shown are actives, neighbours in structure and some others; about 10% of the full set was active somewhere.
Pf growth 48h: P. falciparum growth inhibition at 48 hours (one generation) | P. falciparum luciferase growth in erythrocytes, 48 h | Potency, µM (top dose mostly 28.7 µM), actives largely listed as inhibitors | hit rate 5.9% among 310,000; active means well fitted inhibition curve with a large enough effect; inconclusive means small, poorly fitted or top-dose-only effect, or another doubt; inactive means no such curve, though single readings can be large or run the other way
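First compound was added to culture medium, then infected red cells at 0.1% parasitemia and 2% hematocrit (final). After incubation at 37 C under 5% CO2, luciferase detection reagent was dispensed and light output recorded.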
SARS PLpro yeast: inhibitors of SARS-CoV papain-like protease in yeast; hit rate 0.19% among 330,000; S. cerevisiae expressing SARS-CoV PLpro, growth rescue; Potency, µM (titrated, usually from 32.9 µM), usual class: activators; further: nearly all actives have a fitted effect of over 55% in size
NS1 inh: influenza NS1 inhibition; Potency, µM (top dose mostly 46.1 µM); hit rate 0.4% among 270,000; AID 2326; further: actives are rising curves; nearly all actives have a fitted effect of over 50% in size
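Compounds were scored for reversing the slow growth caused by influenza A NS1 in S. cerevisiae, measured by optical density at 600 nm. Assay medium contained 2% galactose at pH 6.0; NS1-free yeast of the same strain were the positive control.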
Pf growth 96h: P. falciparum growth inhibition at 96 hours | P. falciparum luciferase reporter growth, 96 h | Potency, µM (series often up to 28.7 µM), actives largely listed as inhibitors | hit rate 6.9% among 320,000 | AID 504834; active means well fitted inhibition curve with a large enough effect; inconclusive means small, poorly fitted or top-dose-only effect, or another doubt; inactive means no such curve, though single readings can be large or run the other way
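Compounds incubated with erythrocytes infected by luciferase-expressing P. falciparum (2% hematocrit, 0.05% parasitemia final) for 96 hours, 37 C in 5% CO2. Growth inhibition scored as decreased luciferase luminescence.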
Hits are given with their value; - = inactive; ? = inconclusive; . = no result shown. Unless noted, the call rests on the fitted dose curve.

SMILES	Pf growth 48h	SARS PLpro yeast	NS1 inh	Pf growth 96h
O=C(NNC(=O)c1ccc(-c2ccccc2)cc1)Nc1ccc(F)cc1F	-	-	-	-
CC(C)Cn1c(=O)[nH]c(=O)c2c(C(F)(F)F)cc(-c3ccccc3)nc21	?	-	-	8.3µM
NC(=O)COc1ccc(/C=N\NC(=O)CC(=O)NCCc2ccccc2)cc1	-	-	-	-
N=c1n(CCN2CCOCC2)c2ccccc2n1CC(=O)c1ccc(Cl)c(Cl)c1	12µM	-	-	0.47µM
CCC(=O)N(CCCN(C)C)c1nc(-c2cc(OC)ccc2OC)cs1	-	-	-	?
O=S(=O)(c1ccccc1)N1CCN(c2ccnc3cc(Cl)ccc23)CC1	?	-	-	-
Cc1ccc(NC(=O)N2CCCCCC2)c(C)c1	-	-	-	-
Cc1ccccc1N1CCN(C2=NC(=O)/C(=C\c3cccs3)S2)CC1	?	-	-	10.4µM
CCOC(=O)c1ccccc1NC(=O)COC(=O)CSc1ccccc1	-	-	.	-
Cc1cc2ncn(/N=C/c3cc(Br)ccc3O)c2cc1C	1µM	-	-	?
COc1ccc(NC(=O)COc2cccc3c2OC(C)(C)C3)c(OC)c1	?	-	.	10.4µM
C=CCn1c(=N)c(C(=O)NCCCOC)cc2c(=O)n3cc(C)ccc3nc21	-	-	-	7.4µM
CC(C)CCN(C(=O)c1cn2ccccc2n1)c1c(N)n(Cc2ccccc2)c(=O)[nH]c1=O	-	-	.	-
Nc1ncc(P(=S)(N2CCOCC2)N2CCOCC2)s1	-	-	-	-
O=C(O)C=C(Br)Br	-	-	-	-
CCN(CC)S(=O)(=O)c1ccc(NC(=O)c2ccc(N(C)S(C)(=O)=O)cc2)cc1	17µM	-	-	8.3µM
COC(=O)CNC(=O)C1CCN(S(=O)(=O)c2cnc[nH]2)CC1	-	-	-	?
NC(=O)C1c2ccccc2CCc2ccccc21	-	.	.	?
COc1ccccc1CNC(=O)COC(=O)C1=COCCO1	-	-	-	5.2µM
COc1ccc(NC(=O)C2CC(c3cccc(Br)c3)=NO2)cc1OC (stereo not drawn)	-	-	-	10µM
Cc1ccc(F)cc1NC(=O)N1CCN(c2ccnc3cc(Cl)ccc23)CC1	?	-	-	6.57µM
CCCCCn1c(=O)[nH]c2cc(C(=O)NCCCN3CCCCC3)ccc2c1=O	9.3µM	-	-	.
Cc1ccc(CCNC(=O)C2CCN(S(=O)(=O)N3CCCCC3)CC2)cc1	-	-	-	?
CCOc1ccc(NC(=O)c2ccc3c(SCC(=O)O)c4c(nc3c2)CCCC4)cc1	-	-	.	-
O=C(CCl)NCc1c(Cl)cccc1-n1cccc1	10µM	-	-	12µM
SMILES	Pf growth 48h	SARS PLpro yeast	NS1 inh	Pf growth 96h
COC(=O)c1ccccc1NC(=S)NC(NC(=O)c1ccco1)C(Cl)(Cl)Cl (stereo not drawn)	-	-	-	-
COc1ccc(S(=O)(=O)N2CCNCC2)cc1	-	-	-	?
O=C(c1cnn2c(C(F)(F)F)cc(-c3ccccc3)nc12)N1CCCc2ccccc21	-	-	-	.
COc1cccc2c(Nc3ccccc3C)cc(C)nc12	?	-	-	-
CN1C(=O)C(C)(C)c2cc(S(=O)(=O)N3CCCC(C(=O)NCc4ccc(F)cc4)C3)ccc21 (stereo not drawn)	?	-	-	10µM
CCN1C(=O)[C@H]2[C@@H](c3ccc(-c4ccccc4)cc3)N[C@@](CC(C)C)(C(=O)OC)[C@H]2C1=O	8.3µM	-	.	9.3µM
Cc1nc(-c2ccc(NC(=O)C(C)(C)C)cc2)c(-c2ccccc2)o1	.	-	-	4.1µM
Cc1cccc(C)c1NC(=O)CCc1nnc2ccc(N3CCCC3)nn12	-	-	-	-
COc1ccc(/C=N/NC(=O)C2C(C=C(Cl)Cl)C2(C)C)c(OC)c1 (stereo not drawn)	-	-	-	-
CC(C)CCNC(=O)c1c[nH]c2ccc(S(=O)(=O)N3CCOCC3)cc2c1=O	?	-	-	?
O=C(COC(=O)CCN=C1NS(=O)(=O)c2ccccc21)NNC(=O)c1ccc(Cl)cc1	-	-	.	-
CCCCCn1c(=O)[nH]c2cc(C(=O)NCCCN3CCC(C)CC3)ccc2c1=O	?	-	-	?
COc1cccc2cc(C(=O)NCc3ccccc3)c(=N)oc12	-	?	-	-
